Where “and” joins values, the source holds several entries; their conditions need not be identical. Identical values can stand only once. Results filed as inconclusive are left out. Some structures have more than one record in an assay (separate samples or runs), and their calls can disagree. Calls of active or inactive are those of the source. Calls follow the shape of the dose curve; as a rule, active = well fitted inhibition curve with a large enough effect in the repeat runs; inconclusive = weak or mixed curves; inactive = no such curve, though single readings can be large or run the other way.
% is scaled to controls: 0 for no effect and ±100 for the full control effect; potency is read from the fitted curve at half-maximal effect.

Cytochrome P450 2C9 (Homo sapiens), sequence (P11712 whole entry, looked up): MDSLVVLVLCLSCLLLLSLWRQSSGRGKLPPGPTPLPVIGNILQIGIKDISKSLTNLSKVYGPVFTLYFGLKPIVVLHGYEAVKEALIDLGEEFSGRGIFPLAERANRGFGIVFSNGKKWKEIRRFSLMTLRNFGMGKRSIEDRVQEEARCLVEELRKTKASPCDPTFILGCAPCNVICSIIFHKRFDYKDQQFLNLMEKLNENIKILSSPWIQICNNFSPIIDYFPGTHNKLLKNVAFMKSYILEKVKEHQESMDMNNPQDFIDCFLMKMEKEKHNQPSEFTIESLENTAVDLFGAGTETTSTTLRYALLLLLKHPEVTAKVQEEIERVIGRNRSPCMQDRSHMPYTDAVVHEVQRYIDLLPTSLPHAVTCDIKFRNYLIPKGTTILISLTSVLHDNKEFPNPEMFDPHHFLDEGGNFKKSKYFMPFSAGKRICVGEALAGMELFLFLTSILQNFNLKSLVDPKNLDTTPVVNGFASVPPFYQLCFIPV

This assay addresses Cytochrome P450 2C9 (Homo sapiens) (UniProt P11712). As to the kind of experiment: Cytochrome P450 family 2 subfamily C member 9 (CYP2C9) small molecule antagonists: luciferase biochemical (cell-free) qHTS assay (AID 1645842). Also: nearly all actives have a fitted effect of over 55% in size. Particulars: P450-Glo CYP2C9 enzyme assay, luciferin luminescence; series mostly up to 57.4 µM; activity change, negative = inhibition: at the top concentration. As to the method:
National Center for Advancing Translational Sciences [NCATS] Assay Overview: Cytochrome P450 (CYP) enzymes are membrane-bound hemeproteins that play a key role in metabolism of drugs and xenobiotics. Assaying the effect of chemicals on CYP isozymes is useful to minimize the adverse drug reactions and toxicities in drug development process. Chemical compounds were tested for their effect on CYP enzyme activities by using P450-Glo (TM) screening systems (Promega Corporation, Madison, WI). These systems provide a luminescent method containing proluciferin substrates and are converted to luciferin products by CYP isozymes. The luciferin products formed are detected with a luciferin detection reagent, and the amount of light produced is proportional to CYP activity. P450-Glo (TM) CYP2C9 screening system (Catalog. No. V9790) was used to detect the compounds that interfere in CYP2C9 activity.
Assay Protocol Summary: Two ul of enzyme-substrate mix supplemented with 0.4% Bovine Serum Albumin was dispensed into medium binding white/solid 1536-well plates (Greiner Bio-One North America Inc., Monroe, NC) using a Flying Reagent Dispenser (FRD, Aurora Discovery, San Diego, CA). […] The assay plates were incubated at room temperature for 10 min. Then 2 ul of NADPH regeneration solution was added to each well of the assay plates using an FRD and incubated at 37C for 1 h. The reaction was stopped by adding 4 ul of detection reagent using an FRD and after 20 min incubation at room temperature, the luminescence signal was measured using a ViewLux plate reader (Perkin Elmer, Shelton, CT). Data were expressed as relative luminescence units.
Consider `NC(=O)OCC(COC(N)=O)c1ccccc1`, for which the “activity change, negative = inhibition” value was 7.72% (inactive).
Turning to `Cc1ccc(-c2cc(C(F)(F)F)nn2-c2ccc(S(N)(=O)=O)cc2)cc1`, the Potency was 12.3 µM (active).
Consider `O=C(CCCN1CCC(O)(c2ccc(Cl)cc2)CC1)c1ccc(F)cc1`, for which the “activity change, negative = inhibition” value was 11.5% (inactive).
For `N[C@@H](Cc1c[nH]c2ccc(O)cc12)C(=O)O`, the Potency was 15.5 µM (active).
Same read-out and setting: the value for `CS(=O)(=O)Nc1ccc([N+](=O)[O-])cc1Oc1ccccc1` was 13.8 µM (active).
With `O=c1[nH]cc(F)c(=O)[nH]1`, the “activity change, negative = inhibition” value is 1.1% (inactive).
For `Nc1ccn([C@H]2CC[C@@H](CO)O2)c(=O)n1`, the “activity change, negative = inhibition” value is 9.29% (inactive).
For the compound `COc1cc2nc(N3CCN(C(=O)C4COc5ccccc5O4)CC3)nc(N)c2cc1OC` (stereo not given), the “activity change, negative = inhibition” value is -26.6% (inactive).
On the same count and under the same terms, to `Cn1ccc2cc3c(cc21)CCN3C(=O)Nc1cccnc1` belongs 3.82% [at 23.9 µM] (inactive); to `CCC1(c2ccccc2)C(=O)NCNC1=O`, 8.85% (inactive).
For the compound `Clc1ccc2c(c1)C(N1CCNCC1)=Nc1ccccc1O2`, the “activity change, negative = inhibition” value is 6.46% (inactive).
For `C[C@](N)(Cc1ccc(O)c(O)c1)C(=O)O`, the “activity change, negative = inhibition” value is 2.48% (inactive).
Turning to `C[C@H]1c2cccc(O)c2C(O)=C2C(=O)[C@]3(O)C(O)=C(C(N)=O)C(=O)[C@@H](N(C)C)[C@@H]3[C@@H](O)[C@@H]21`, the “activity change, negative = inhibition” value was -27.5% (inactive).
As to `CCN1CCCC1CNC(=O)c1cc(S(=O)(=O)CC)c(N)cc1OC` (stereo not given), the “activity change, negative = inhibition” value was -26.5% (inactive).
Consider `Clc1ccc2nsnc2c1NC1=NCCN1`, for which the “activity change, negative = inhibition” value was 15.4% (inactive).
With `CN(C)CCC=C1c2ccccc2C=Cc2ccccc21`, the Potency entry is “inactive”.
Regarding `CC1(CN2CCC(n3c(=O)[nH]c4ccccc43)CC2)OCc2ccccc2-n2cccc21` (stereo not given), the Potency is 9.77 µM (active).
Still for that read-out and setting: to `CC#C[C@]1(O)CC[C@H]2[C@@H]3CCC4=CC(=O)CCC4=C3[C@@H](c3ccc(N(C)C)cc3)C[C@@]21C` belongs 1.74 µM (active).
Consider `CC1(C)O[C@H]2CC(=O)OC[C@]23[C@H]2CC[C@@]4(C)[C@H](c5ccoc5)OC(=O)[C@H]5O[C@]54[C@]2(C)C(=O)C[C@@H]13`, for which the “activity change, negative = inhibition” value was 5.27% (inactive).
On to `O=C1N(c2ccccc2)c2ccccc2C1(Cc1ccncc1)Cc1ccncc1`, for which the Potency is 2.19 µM (active).
On to `Cc1cn([C@H]2C=C[C@@H](CO)O2)c(=O)[nH]c1=O`, for which the “activity change, negative = inhibition” value is 13.1% (inactive).
As to `CCC1(C)CC(=O)NC1=O` (stereo not given), the “activity change, negative = inhibition” value is 0.91% (inactive).
Regarding `Nc1nc2c(ncn2COC(CO)CO)c(=O)[nH]1`, the “activity change, negative = inhibition” value is 19.9% (inactive).
Consider `COc1nc(C)nc(Cl)c1NC1=NCCN1`, for which the “activity change, negative = inhibition” value is 18.8% (inactive).
Consider `Cc1cn([C@H]2C[C@H](N=[N+]=[N-])[C@@H](CO)O2)c(=O)[nH]c1=O`, for which the “activity change, negative = inhibition” value is -2.74% (inactive).
For the compound `CC(=O)OCC(CCn1cnc2cnc(N)nc21)COC(C)=O`, the “activity change, negative = inhibition” value is 3.84% (inactive).
For the compound `CN1C(C(=O)Nc2ccccn2)=C(O)c2ccccc2S1(=O)=O`, the Potency was 15.5 µM (active) and 10.7 µM (active).
With `NS(=O)(=O)c1cc2c(cc1Cl)NCNS2(=O)=O`, the “activity change, negative = inhibition” value was 113% (inactive).
With `Cc1ccc(C(=O)Nc2ccc(S(=O)(=O)O)c3cc(S(=O)(=O)O)cc(S(=O)(=O)O)c23)cc1NC(=O)c1cccc(NC(=O)Nc2cccc(C(=O)Nc3cc(C(=O)Nc4ccc(S(=O)(=O)O)c5cc(S(=O)(=O)O)cc(S(=O)(=O)O)c45)ccc3C)c2)c1`, the “activity change, negative = inhibition” value was 15.4% (inactive).
As to `COC(=O)Nc1nc2ccc(C(=O)c3cccs3)cc2[nH]1`, the “activity change, negative = inhibition” value was 52.9% (inactive).
With `CN1CCC(=C2c3ccccc3C=Cc3ccccc32)CC1`, the “activity change, negative = inhibition” value is 3.09% (inactive).
For `CC[C@@]1(O)C(=O)OCc2c1cc1n(c2=O)Cc2cc3c(CN(C)C)c(O)ccc3nc2-1`, the “activity change, negative = inhibition” value is -2.6% (inactive).
Take `CCOC(=O)c1ncn2c1CN(C)C(=O)c1cc(F)ccc1-2`: the Potency entry is “inactive and 13.5 µM (active)”.
Turning to `Cn1c(=O)c2c(ncn2C)n(C)c1=O`, the Potency result was “inactive”.
Turning to `CN1CCN(CCCN2c3ccccc3Sc3ccc(Cl)cc32)CC1`, the “activity change, negative = inhibition” value was 0.602% (inactive).
As to `CC(C(=O)O)c1cccc(C(=O)c2ccccc2)c1` (stereo not given), the Potency was 19.5 µM (active).
With `CN(C)CCCN1c2ccccc2CCc2ccc(Cl)cc21`, the “activity change, negative = inhibition” value was 2.09% (inactive).
For the compound `CCc1cccc2c3c([nH]c12)C(CC)(CC(=O)O)OCC3` (stereo not given), the Potency is 18.2 µM (active).
With `CC(C)Cc1ccc(C(C)C(=O)O)cc1` (stereo not given), the “activity change, negative = inhibition” value is -16.3% (inactive).
The same measure, in the same setting: the value for `CN1CCN2c3ccccc3Cc3ccccc3C2C1` (stereo not given) was -19.5% (inactive).

The record behind these values is PubChem BioAssay (NCATS).
